Reference: PubChem BioAssay (NCATS)
Inconclusive results are not listed. Entries that show only a call come without a potency. Calls of active or inactive are those of the source. Calls come from the whole dose curve; as a rule, active = well fitted inhibition curve with a large enough effect; inconclusive = small, poorly fitted or top-dose-only effect; inactive = flat fitted curve, though single readings scatter.
Potency is the fitted concentration of half-maximal effect.

Assay: P-glycoprotein substrates identified in KB-8-5-11 adenocarcinoma cell line, qHTS therapeutic library screen (AID 1346987); note: nearly all actives have a fitted effect of over 65% in size
Conditions: KB-8-5-11 (P-gp overexpressing) viability, CellTiter-Glo, 72 h; series mostly up to 44.5 µM
Source text: The ATP-binding cassette transporters P-glycoprotein (P-gp) is known to limit brain penetration of many chemotherapy drugs. […] As such, we developed a high-throughput screen (HTS) to identify substrates of P-gp from a series of chemical libraries including the National Center for Advancing Translational Sciences Pharmaceutical Collection NPC, 2,816 compounds), testing a total of 10,804 compounds, most of which have known mechanisms of action. We used the CellTiter-Glo viability assay to test library compounds against the parental KB-3-1 human cervical adenocarcinoma cell line and the colchicine-selected sub-line KB-8-5-11 that over-expresses P-gp. KB-8-5-11 cells were also tested in the presence of a P-gp inhibitor (tariquidar) to assess reversability of transporter-mediated resistance. Of the tested compounds, a total of 90 P-gp substrates were identified including 55 newly identified P-gp substrates. Substrates were confirmed using an orthogonal killing assay against HEK-293 cells transfected with P-gp. As exemplars, we confirmed that […] (cyclin-dependent kinase inhibitor); AT9283, (Janus kinase 2/3 inhibitor); ispinesib (kinesin spindle protein inhibitor); gedatolisib (PKI-587, phosphoinositide 3-kinase/mammalian target of rampamycin inhibitor); GSK-690693 (AKT inhibitor); and KW-2478 (heat shock protein 90 inhibitor) were substrates , and direct ATPase stimulation was assessed. ABCG2 was also found to confer high levels of resistance to AT9283, GSK-690693 and gedatolisib, while ispinesib, AT7519 and KW-2478 were weaker substrates.
The HeLa derivative cell line, KB-3-1, and its colchicine-selected, P-gp-overexpressing subline, KB-8-5-11 were maintained in DMEM with 10% FCS and Pen/Strep with glutamine at 37 degree C in 5% CO2. For KB-8-5-11 cells, colchicine was added to the medium at a concentration of 100 ng/mL. HEK-293 cells transfected with empty vector (pcDNA) or vector containing human ABCB1 (MDR-19) or ABCG2 (R-5) have been described previously (Robey, Lin, Qiu, Chan & Bates, 2011) and were maintained in EMEM supplemented with 10% FCS, Pen/Strep and glutamine with 2 mg/ml G418 to select for the expression of the transporter. Cultures were confirmed to be free of mycoplasma infection using the MycoAlert Mycoplasma Detection Kit (Lonza, Walkersville, MD). For the screen, assay medium was identical to culture medium except for KB-8-5-11 where colchicine was excluded from the medium.
All cell lines were plated into 1536-well plates at 500 cells/well in 5 uL media. Compounds were then pinned in dose-response using a 1536-head pin tool (Kalypsis, San Diego, CA) and plates were incubated at 37 degree C in 5% CO2 for an additional 72 h. CellTiter-Glo reagent (Promega) was dispensed into the wells, incubated for 5 min and luminescence was read on a ViewLux instrument (Perkin-Elmer). Cytotoxic compounds were defined as those that yielded a curve class of -1.1, -1.2, -2.1, -2.2, -2.3, or -2.4, a maximum response of >50% and an AC50 of < 10 uM. Cherry-picked hits from screening analysis were tested with both the KB pair of cell lines, and the pcDNA (empty vector control) and MDR-19 (P-gp overexpressing) pair were tested, in the absence and presence of tariquidar.
With `C[C@]12CC[C@@H]3c4ccc(O)cc4C[C@@H](CCCCCCCCCS(=O)CCCC(F)(F)C(F)(F)F)[C@H]3[C@@H]1CC[C@@H]2O` (stereo not given in full) the Potency was “inactive”. For `COc1cc(Cc2cnc(N)nc2N)cc(OC)c1OC`, the Potency was “inactive”. For `O=c1[nH]c(=O)n([C@H]2C[C@H](O)[C@@H](CO)O2)cc1Br`, the Potency was “inactive”. With `NC/C=C/C(=O)O` the Potency was “inactive”. In the case of `CN(C)C(=O)Oc1cccc([N+](C)(C)C)c1`, the Potency is reported as “inactive”. In the case of `CN=C(NC#N)NCCSCc1nc[nH]c1C`, the Potency is reported as “inactive”. In the case of `CN1C[C@H](C(=O)N[C@]2(C)O[C@@]3(O)[C@@H]4CCCN4C(=O)[C@H](Cc4ccccc4)N3C2=O)C[C@@H]2c3cccc4[nH]cc(c34)C[C@H]21`, the Potency is reported as “inactive”. With `CCNC(=O)N1CCN(CCCC(c2ccc(F)cc2)c2ccc(F)cc2)CC1` the Potency was 16.4 µM (active). In the case of `CCN(Cc1ccncc1)C(=O)C(CO)c1ccccc1` (stereo not given), the Potency is reported as “inactive”. With `CCN(CC)CCNC(=O)c1ccc(NC(C)=O)cc1` the Potency was “inactive”. With `CNCCC(Oc1ccccc1OC)c1ccccc1` (stereo not given) the Potency was “inactive”. With `Cc1nnc(SCC2=C(C(=O)O)N3C(=O)[C@@H](NC(=O)Cn4cnnn4)[C@H]3SC2)s1` the Potency was “inactive”. With `CCN(CC)CCCN(c1ccccc1)C1Cc2ccccc2C1` the Potency was 10.3 µM (active). With `CC(C)(Oc1ccc(CCNC(=O)c2ccc(Cl)cc2)cc1)C(=O)O` the Potency was “inactive”. For `CN(C)[C@@H]1C(=O)C(C(N)=O)=C(O)[C@@]2(O)C(=O)C3=C(O)c4c(O)ccc(Cl)c4[C@@H](O)[C@H]3C[C@@H]12`, the Potency was “inactive”. For `C[C@@H](O)[C@H]1C(=O)N2C(C(=O)O)=C(SCCN=CN)C[C@H]12`, the Potency was “inactive”. In the case of `CC(=O)Oc1cc(C(C)C)c(OCCN(C)C)cc1C`, the Potency is reported as “inactive”. With `C(=C\c1ccccc1)/CN1CCN(C(c2ccccc2)c2ccccc2)CC1` the Potency was “inactive”. For `NC(=Nc1ccccc1)Nc1ccccc1`, the Potency was “inactive”. For `O=C(O)CCCCCCCC(=O)O`, the Potency was “inactive”. In the case of `O=C(CCNNC(=O)c1ccncc1)NCc1ccccc1`, the Potency is reported as “inactive”. For `C[C@]12C=CC(=O)C=C1CC[C@H]1[C@@H]3C[C@@H](O)[C@](O)(C(=O)CO)[C@@]3(C)C[C@H](O)[C@@]12F`, the Potency was “inactive”. With `CCCCCN(CCCCC)C(=O)C(CCC(=O)O)NC(=O)c1ccc(Cl)c(Cl)c1` (stereo not given) the Potency was “inactive”. With `CCCCOCCOCCOCc1cc2c(cc1CCC)OCO2` the Potency was “inactive”. For `CC(N=C(NC#N)Nc1ccncc1)C(C)(C)C` (stereo not given), the Potency was “inactive”. In the case of `Cc1scc2c1N(C(=O)CN1CCN(C)CC1)c1ccccc1NC2=O`, the Potency is reported as “inactive”. With `CC(C)(C)NCC(O)c1cc(O)cc(O)c1` (stereo not given) the Potency was “inactive”. In the case of `CCN1CCC[C@H]1CNC(=O)c1c(O)c(Cl)cc(Cl)c1OC`, the Potency is reported as “inactive”. In the case of `CNCCCN1c2ccccc2CCc2ccccc21`, the Potency is reported as “inactive”. With `CCOC(=O)C1=C(C)NC(C)=C(C(=O)OC)C1c1cccc(Cl)c1Cl` (stereo not given) the Potency was “inactive”. For `Cc1ccc(S(=O)(=O)NC(=O)NN2CCCCCC2)cc1`, the Potency was “inactive”. In the case of `COc1cc2c(cc1OC)-c1cc(=Nc3c(C)cc(C)cc3C)n(C)c(=O)n1CC2`, the Potency is reported as 25.9 µM (active). For `COC(=O)C1=C(C)NC(C)=C(C(=O)OC(C)(C)CN(C)CCC(c2ccccc2)c2ccccc2)C1c1cccc([N+](=O)[O-])c1` (stereo not given), the Potency was 9.2 µM (active). For `CCN(CC)CCNC(=O)c1cc(S(C)(=O)=O)ccc1OC`, the Potency was “inactive”. In the case of `CCCCCCCC/C=C\CCCCCCCC(=O)NCc1ccc(O)c(OC)c1`, the Potency is reported as “inactive”. In the case of `COc1ccc(CN(CCN(C)C)c2ccccn2)cc1`, the Potency is reported as “inactive”. For `NC(=O)c1cn(Cc2c(F)cccc2F)nn1`, the Potency was “inactive”. For `C[N+](C)(C)CCOC(=O)CCC(=O)OCC[N+](C)(C)C`, the Potency was “inactive”. In the case of `CCCNC(C)C(=O)Nc1ccccc1C` (stereo not given), the Potency is reported as “inactive”. For `CC(C)(C)c1ccc(C(=O)CCCN2CCC(OC(c3ccccc3)c3ccccc3)CC2)cc1`, the Potency was 20.6 µM (active).
